Screens (PubChem BioAssay)
Shown are actives, neighbours in structure and some others; about 19% of the full set was active somewhere.
Lassa entry inh: blocks Lassa virus binding to or entry into cells. Lassa virus pseudotype entry inhibition, cell reporter. Potency, µM (titrated, usually from 37.9 µM), for inactives: at the highest dose activity change, negative = inhibition, hits mostly inhibitors. 300,000 compounds, 1.2% hits; calls by dose curve; tested in HEK293 cells; also: potency is read from the fitted curve at half-maximal effect; % is scaled to controls: 0 for no effect and ±100 for the full control effect; nearly all actives have a fitted effect of over 50% in size
Pf growth 96h: inhibits malaria parasite growth, 96 h. P. falciparum luciferase reporter growth, 96 h. Potency, µM (series often up to 28.7 µM), for inactives: at the highest dose activity change, negative = inhibition, actives largely listed as inhibitors. 320,000 compounds, 6.9% hits. AID 504834; also: potency is read from the fitted curve at half-maximal effect; % is scaled to controls: 0 for no effect and ±100 for the full control effect
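Readout is luminescence from an integrated firefly luciferase in P. falciparum. Red cells, 2% hematocrit and 0.05% parasitemia final, were cultured with compound through two parasite generations (96 hours) at 37 C, 5% CO2.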
Shiga toxin inh: inhibitors of Shiga toxin in Vero cells | Vero cells, Shiga toxin protein synthesis inhibition reporter | inhibition, % at 38.7 µM | 290,000 compounds, 9.2% hits | AID 2315; in the data active = inhibition mostly above about 28%, no sharp cut-off; inactive = mostly below about 43%; also: 0% is about no effect
Marburg entry inh: blocks Marburg virus binding to or entry into cells; Marburg virus pseudotyped entry inhibition, cell reporter; Potency, µM (highest dose often 37.8 µM), inactives show at the highest dose activity change, negative = inhibition, usual class: inhibitors; 300,000 compounds, 1.8% hits; AID 540276; calls by dose curve; tested in HEK293 cells; also: potency is read from the fitted curve at half-maximal effect; % is scaled to controls: 0 for no effect and ±100 for the full control effect
Pf growth 48h: P. falciparum growth inhibition at 48 hours (one generation). P. falciparum luciferase growth in erythrocytes, 48 h. AID 504832. 310,000 compounds, 5.9% hits. Potency, µM (doses to about 28.7 µM), without a hit: at the top dose activity change, negative = inhibition, actives largely listed as inhibitors; also: potency is read from the fitted curve at half-maximal effect; % is scaled to controls: 0 for no effect and ±100 for the full control effect
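Here the parasites carry a stable luciferase gene and grow inside erythrocytes in Albumax-based RPMI medium with compound for one erythrocytic cycle. Activity is scored as loss of luminescent signal.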
Cycloheximide cs: affects cycloheximide protein synthesis inhibition readout, counter-screen; AID 2314; max response, %; cell reporter, cycloheximide protein synthesis inhibition counterscreen; 300,000 compounds, 12% hits; in the data active = max response mostly above about 13%, no sharp cut-off; inactive = mostly below about 14%; also: read at 38.3 µM for the half of the compounds with a filed dose; 0% is about no effect
The depositor's hits bear a star; [ ] = dose if it differs, or a comment. Unless noted, calls follow the shape of the dose curve; as a rule, active = well fitted inhibition curve with a large enough effect; inconclusive = small, poorly fitted or top-dose-only effect, or another doubt; inactive = no such curve, though single readings can be large or run the other way.

`COCCNC(=O)C1CCC(CNS(=O)(=O)c2ccc3c(c2)CC(C)N3C(=O)C2CC2)CC1` (stereo not drawn) gave Lassa entry inh 6%[46.1 µM], Pf growth 96h 12µM*, Shiga toxin inh -9, Marburg entry inh 11%[46.1 µM], Pf growth 48h 13% and Cycloheximide cs -2.
Screening CCn1c(=O)c(C(=O)CN2CCN(S(=O)(=O)c3ccc(C)cc3C)CC2)c(N)n(Cc2ccccc2)c1=O returned Lassa entry inh inconclusive, Pf growth 96h 8.3µM*, Shiga toxin inh -3, Marburg entry inh inconclusive, Pf growth 48h inconclusive and Cycloheximide cs -3.
`COc1ccc(N2CCN(C(=O)CSc3ccccc3N)CC2)cc1` gave Lassa entry inh -10%, Shiga toxin inh -3, Marburg entry inh -8%, Pf growth 48h -17% and Cycloheximide cs 12*.
Screening Cc1ccc(CN2CC(C(=O)Nc3ncc(C)s3)CC2=O)cc1 (stereo not drawn) returned Lassa entry inh 6%, Pf growth 96h -7%, Marburg entry inh -7% and Pf growth 48h inconclusive.
For CN(C)C(=S)NC1(C)CCS(=O)(=O)C1 (stereo not drawn) the results were Lassa entry inh -3%, Pf growth 96h inconclusive, Shiga toxin inh 12, Marburg entry inh inconclusive, Pf growth 48h inconclusive and Cycloheximide cs 6.
For CC(=O)Oc1ccc(C(=O)Nc2ccc3c(c2)OCCO3)cc1 the results were Lassa entry inh inconclusive, Pf growth 96h inconclusive, Marburg entry inh inconclusive, Pf growth 48h 198% and Cycloheximide cs 26*.
For CC(=O)Nc1cccc(N/C(N)=N/c2nc(C)cc(C)n2)c1 the results were Pf growth 96h -18%, Shiga toxin inh -5, Pf growth 48h inconclusive and Cycloheximide cs -5.
Screening N#C/C(=N\Nc1ccccc1)C(=N)N1CCOCC1 returned Lassa entry inh 20%, Pf growth 96h 0%, Shiga toxin inh 41*, Marburg entry inh inconclusive, Pf growth 48h 67% and Cycloheximide cs 30*.
`CCOC(=O)C1=Nc2ccccc2C1=[N+]=[N-]` gave Lassa entry inh inconclusive, Pf growth 96h 52%, Shiga toxin inh -14, Marburg entry inh inconclusive, Pf growth 48h inconclusive and Cycloheximide cs -3.
For CC(C)(C)CC(=O)Nc1nnc(SCC(=O)Nc2ccccc2F)s1 the results were Pf growth 96h -24%, Shiga toxin inh 38, Pf growth 48h inconclusive and Cycloheximide cs 5.
`Cc1cc(C)nc(NC(=O)/C=C/c2ccccc2Cl)c1` gave Lassa entry inh -19%, Pf growth 96h 49%, Shiga toxin inh 32*, Marburg entry inh -15%, Pf growth 48h -12% and Cycloheximide cs 30*.
For CN1CCN(CC(=O)Nc2ccc(S(=O)(=O)N(C)C)cc2)CC1 the results were Lassa entry inh inconclusive, Pf growth 96h inconclusive, Shiga toxin inh 8, Marburg entry inh 0% and Cycloheximide cs 9.
`CC(=O)Nc1ccc(/C(C)=N/NS(=O)(=O)c2ccccc2)cc1` gave Lassa entry inh -1%, Pf growth 96h 46%, Shiga toxin inh 7, Marburg entry inh -1%, Pf growth 48h 23% and Cycloheximide cs 23*.
`CCOC(=O)c1cccc(NC(=O)c2oc3c(c2C)-c2[nH]ncc2CC3)c1` gave Lassa entry inh -24%[46.1 µM] and Marburg entry inh inconclusive.
COc1ccnc(N=CNOCc2cccc(C(F)(F)F)c2)c1C#N was read as Lassa entry inh inconclusive, Pf growth 96h 15µM*, Shiga toxin inh -4, Marburg entry inh -6%[46.1 µM], Pf growth 48h 8% and Cycloheximide cs 1.
`Cc1cc(OCC(=O)NN2C(=O)c3ccccc3C2=O)ccc1Cl` gave Pf growth 96h 7%, Shiga toxin inh -6, Pf growth 48h -12% and Cycloheximide cs -1.
Screening CCOc1ccccc1NC(=O)NC1CCCc2ccccc21 (stereo not drawn) returned Pf growth 96h -3%, Shiga toxin inh -4, Pf growth 48h -10% and Cycloheximide cs -3.
O=C(Cc1cccc2ccccc12)Nc1c(F)cccc1F was read as Lassa entry inh -7%[46.1 µM], Pf growth 96h 37%, Shiga toxin inh 58*, Marburg entry inh 2%[46.1 µM], Pf growth 48h 22% and Cycloheximide cs 18*.
CCOC(=O)N1CCN(C(=O)c2ccc3c(SCC(=O)O)c4c(nc3c2)CCCC4)CC1 was read as Lassa entry inh -15%, Pf growth 96h 12µM*, Shiga toxin inh -9, Marburg entry inh -7%, Pf growth 48h -5% and Cycloheximide cs -1.
Screening CCS(=O)(=O)c1ccc(Sc2nncn2C)c([N+](=O)[O-])c1 returned Lassa entry inh -2%, Pf growth 96h 23%, Shiga toxin inh 40, Marburg entry inh inconclusive, Pf growth 48h inconclusive and Cycloheximide cs 13.
Screening CCn1cc(C(=O)NC(C)C2CC3CCC2C3)cn1 (stereo not drawn) returned Lassa entry inh -1%, Pf growth 96h -15%, Shiga toxin inh 17, Marburg entry inh -18%, Pf growth 48h -1% and Cycloheximide cs 1.
Cc1cc2nc(CCN(Cc3cccnc3)C(=S)Nc3ccc(F)cc3)[nH]c2cc1C was read as Lassa entry inh 26%, Pf growth 96h inconclusive, Shiga toxin inh -14, Marburg entry inh inconclusive, Pf growth 48h inconclusive and Cycloheximide cs -2.
CN1CCCC(OC(=O)CCCC(=O)OC2CCCN(C)C2)C1 (stereo not drawn) was read as Lassa entry inh -2%, Shiga toxin inh -19, Marburg entry inh -29%, Pf growth 48h 3% and Cycloheximide cs -4.
Screening Cc1cc(N2CCCCC2)nc2ccc(NC(=O)c3ccc(Br)o3)cc12 returned Lassa entry inh inconclusive, Shiga toxin inh 22, Marburg entry inh inconclusive and Cycloheximide cs 8.
For CCOC(=O)N1CCC(N(CCCOC)C(=O)Nc2cccc(OC)c2)CC1 the results were Lassa entry inh 2%, Pf growth 96h 29%, Shiga toxin inh 19, Marburg entry inh 1%, Pf growth 48h inconclusive and Cycloheximide cs 0.
For CCCN1CCN(CCCNC(=O)CCN2C(=O)COc3ccccc32)CC1 the results were Lassa entry inh 10%[46.1 µM], Pf growth 96h -2%, Shiga toxin inh -2, Marburg entry inh inconclusive, Pf growth 48h -7% and Cycloheximide cs 3.
For CNC(=O)NC(=O)CSc1nnc(-c2ccco2)n1Cc1ccccc1 the results were Lassa entry inh 9%, Pf growth 96h -1%, Shiga toxin inh -15, Marburg entry inh -2%, Pf growth 48h 13% and Cycloheximide cs -5.
O=C(CSc1nnc(-c2ccco2)o1)NC(=O)C1COc2ccccc2O1 (stereo not drawn) was read as Lassa entry inh -9%, Pf growth 96h -20%, Shiga toxin inh 17, Marburg entry inh 4%, Pf growth 48h 31% and Cycloheximide cs 2.
O=c1/c(=C/c2ccc([N+](=O)[O-])cc2)sc2n1CCCN=2 was read as Lassa entry inh 14%, Pf growth 96h 116%, Shiga toxin inh 46*, Marburg entry inh 19%, Pf growth 48h 98% and Cycloheximide cs 35*.
For CSC1=NCCN1S(=O)(=O)c1ccc(C)cc1 the results were Pf growth 96h -3%, Shiga toxin inh 23, Pf growth 48h 5% and Cycloheximide cs 5.
